The whole screen tested about 52,000 compounds, of which about 1,700 (3.3%) were called active. Rule as the data show it: active = survival mostly below about 52% (no sharp cut-off); inactive = mostly above about 56%. What follows is part of a selection rich in actives, with near analogues and random picks from the rest.

For the test, the system named is Wild type. The experiment in a line: S. aureus survival, RN4220 and DeltatarO strains – OD600, teichoic acid synthesis inhibitors, primary screen (AID 463173). Particulars: S. aureus RN4220 wild type/DeltatarO growth, OD600, 18 h, stronger effect = lower value, screened at 18.75 µg/mL (by protocol).
With `COc1cccc2cc(-c3nc(Nc4cccc(C)c4C)sc3C)c(=O)oc12`, the survival was 65% (inactive).
On to `CC1CCN(C(=O)Cn2cc(SCC(=O)NCc3ccc(F)cc3)c3ccccc32)CC1`, for which the survival is 89% (inactive).
With `Cc1sc2c(c1C)c(=O)n(CCc1ccccc1)c(=O)n2Cc1cccc(F)c1` the figure was 9% (active); with `CC(C)Oc1ccccc1-c1nc(SCC(=O)c2ccc(F)cc2)n[nH]1`, -5% (active).
Consider `CCc1ccc(Cn2c(CNS(=O)(=O)c3ccc(F)c(Cl)c3)nc3cccnc32)cc1`, for which the survival was -3% (active).
Regarding `CCCCNC(=O)c1nn(-c2ccc(C)cc2)c(=O)c2c1c1ccccc1n2C`, the survival was 79% (inactive).
Consider `CCN1CCc2c(sc(NC(=O)CSc3ccccc3)c2-c2nc3ccccc3s2)C1`, for which the survival was -6% (active).
On to `CC1(N)CCS(=O)(=O)C1` (stereo unspecified), for which the survival was 110% (inactive).
Consider `COc1ccc(Cc2nnc(C(=O)NCCCN3CCN(c4ccccc4F)CC3)o2)cc1OC`, for which the survival was 87% (inactive).
Consider `CCOc1ccc(-n2c(SCC(=O)N3CCOCC3)nc3c([nH]c4ccccc43)c2=O)cc1`, for which the survival is -3% (active).
`CCOc1ccccc1NC(=O)CN(c1cc(C)cc(C)c1)S(=O)(=O)c1c(C)nn(C)c1C`: the survival is 69% (inactive).
As to `CCN1CCN(c2cc3c(cc2F)c(=O)c(S(=O)(=O)c2cc(C)cc(C)c2)cn3CC)CC1`, the survival was -3% (active).
With `COc1cc(OC)c(NC(=O)Cn2cnc3c(nc4n3CCCCC4)c2=O)cc1Cl`, the survival was 59% (inactive).
As for `COc1ccc(NC(=O)Cn2c(=O)n(-c3ccccc3)c(=O)c3ccc(C(=O)NCc4ccc5c(c4)OCO5)cc32)cc1`, the survival is 154% (inactive).
Take `Cc1cccc(Nc2sc(C(=O)c3ccc(Cl)cc3)c(N)c2C(N)=O)c1`: the survival was 45% (inactive).
As for `Cc1cccc(-c2noc(-c3ccc(N4CCN(C)CC4)c([N+](=O)[O-])c3)n2)c1`, the survival is -3% (active).
Turning to `Cc1ccc(-c2nnn3c2nc(N2CCC(C)CC2)c2ccccc23)cc1`, the survival is -2% (active).
On to `O=C(c1noc2c1CCCCC2)N1CCN(c2cccc(C(F)(F)F)c2)CC1`, for which the survival was -3% (active).
Turning to `CCOC(=O)C1(CC)C(=O)OC(C(=O)NC2CCCCC2)C1C` (stereo unspecified), the survival is 112% (inactive).
With `CCOc1ccc(/C=C/c2nc(C#N)c(N3CCN(c4ccc(OC)cc4)CC3)o2)cc1`, the survival was 84% (inactive).
In the case of `O=c1cc(O)n(-c2ccccc2)c(=S)[nH]1`, the survival is 99% (inactive).
In the case of `Cc1ccc(CNC(=O)c2ccc(CSCc3ccc(Cl)cc3)o2)cc1`, the survival is 85% (inactive).
`Cc1ccc(C)c(S(=O)(=O)NCC(c2ccc(N(C)C)cc2)N2CCOCC2)c1` (stereo unspecified): the survival is 73% (inactive).
With `CCCCN(CC)c1nc(-c2ccccc2F)nc2ccccc12`, the survival was 71% (inactive).
Regarding `CC(C)(C)OC(=O)N1CCC(c2c(C(=O)Nc3ccc4c(c3)OCCO4)cnn2-c2ccc(F)cc2)CC1`, the survival was 69% (inactive).
For the compound `O=C(CCC(=O)N1CCOc2ccccc21)NCc1cccs1`, the survival is 83% (inactive).
On to `CCOc1cc(C(=O)OCc2cc(=O)n3c(C)csc3n2)cc(OCC)c1OCC`, for which the survival was -3% (active).
In the case of `Cc1cc(NC(=O)COCc2cc(-c3ccc(F)cc3)on2)ccc1Br`, the survival was 82% (inactive).
For the compound `O=C(CCn1cnc2ccccc2c1=O)NCc1ccccc1Cl`, the survival is 98% (inactive).
Take `CCCN(C(=O)CCc1nc(-c2ccc(C)cc2)no1)c1ccc(OCC)cc1`: the survival is 0% (active).
Turning to `COc1ccc(NC(=O)Cn2cnc3ccc(S(=O)(=O)N4CCC(C)CC4)cc3c2=O)cc1Cl`, the survival is 158% (inactive).
As to `CCc1nn2c(-c3ccco3)ccnc2c1-c1ccc(F)cc1`, the survival was 71% (inactive).
As for `COc1ccc(-c2nc(-c3ccccc3)c(-c3ccccc3)[nH]2)cc1Br`, the survival was 81% (inactive).
For the compound `Cc1ccc(-c2cc(C(=O)NCc3ccccc3)c3c(-c4ccc(C)cc4)[nH]nc3n2)cc1`, the survival is 75% (inactive).
As for `CCOC(=O)c1c(-c2ccccc2)csc1NC(=O)c1cc(-c2cccc(OC)c2)on1`, the survival is 72% (inactive).
Regarding `CC1CCCCN1C(=O)CSc1c2c(nc3cc(Cl)ccc13)CCCC2` (stereo unspecified), the survival is -1% (active).
As to `Cc1[nH]c(=O)[nH]c(=O)c1/C=N\NC(=O)c1cc2ccccc2o1`, the survival was 111% (inactive).
Regarding `Cc1ccc(Cl)cc1NC(=O)c1ccc(NC(=O)N2CCSc3ncccc32)cc1`, the survival was 71% (inactive).
`COc1ccccc1OCCn1c(C(C)Oc2ccccc2)nc2ccccc21` (stereo unspecified): the survival is 76% (inactive).
As for `Cc1ccsc1CN(Cc1ccco1)C(=O)c1ccc(Cl)cc1`, the survival is 65% (inactive).
Regarding `COc1ccc(C(=O)n2nc(-c3ccc(Cl)cc3)nc2NCc2ccco2)cc1`, the survival is 99% (inactive).
In the case of `Cc1ccc(CNC(=O)CN(C)S(=O)(=O)c2ccc3c(c2)c(=O)n(C)c(=O)n3C)cc1`, the survival is 84% (inactive).
As to `CCc1ccccc1NC(=O)Cn1nc2c3cc(F)ccc3n(Cc3cccc(C)c3)cc-2c1=O`, the survival was 71% (inactive).
For `O=C(NCCc1ccc(F)cc1)C(=O)NCC(c1ccco1)S(=O)(=O)c1cccs1` (stereo unspecified), the survival was 53% (inactive).
Regarding `NC(=O)CSc1nnc(C2CC2)n1Cc1ccccc1`, the survival is 93% (inactive).
Take `O=C(NCc1ccccc1)c1ccc2nc(CCc3ccccc3)oc2c1`: the survival is -3% (active).
Turning to `CCOc1ccccc1CNC(=O)c1ccc(N2Cc3ccccc3Oc3ncccc32)s1`, the survival was 84% (inactive).
As for `CCOC(=O)c1noc2ncn(CC(=O)Nc3cc(Cl)ccc3OC)c(=O)c12`, the survival was 76% (inactive).
For `COc1ccc(CNC(=O)c2cccn2-c2nnc(N3CCCC3)s2)c(OC)c1`, the survival was 81% (inactive).
On to `COCCCNC(=O)C1CCCN(C(=O)c2cnn(-c3ccc(F)cc3)c2-n2cccc2)C1` (stereo unspecified), for which the survival was 128% (inactive).
As to `COc1ccc(NC(=O)CSc2nc(-c3ccc(OC)cc3)cc(=O)[nH]2)cc1`, the survival was 148% (inactive).
As for `CN1CCc2nc3sc(C(=O)c4ccc5c(c4)OCO5)c(N)c3cc2C1`, the survival is 116% (inactive).
`CC(C)c1ccc(Nc2c(-c3ccccc3O)nc3cnccn23)cc1`: the survival was 61% (inactive).
For the compound `COc1cc(Nc2nc(SCc3ccccc3Cl)nc3ccccc23)cc(OC)c1`, the survival was 95% (inactive).
`CCOC(=O)c1c(S(=O)(=O)N2CCCC(C(=O)Nc3ncccc3C)C2)c(C)n(C)c1C` (stereo unspecified): the survival is 71% (inactive).
With `CCOc1ccc(NC(=O)NCCN2CCN(c3cc(Cl)ccc3C)CC2)cc1` the figure was 53% (inactive).
